Screens as filed in PubChem BioAssay.
p53ts 39C kill: kills p53ts cells at the nonpermissive temperature. H1299-p53A138V viability at 39C, ATP luminescence, 24 h. Potency, µM (doses to about 46.1 µM), inactives show at the top dose activity change, negative = cell killing, actives largely listed as cytotoxic. hit rate 1.5% among 130,000; also: % is scaled to controls: 0 for no effect and ±100 for the full control effect; nearly all actives have a fitted effect of over 55% in size
p53ts 32C kill: kills p53ts cells at the permissive temperature; H1299-p53A138V at 32C, ATP luminescence viability, 24 h; Potency, µM (highest dose often 46.1 µM), for the others: top-dose activity change, negative = cytotoxicity, usual class: cytotoxic; hit rate 0.93% among 130,000; AID 924;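 also: 0% = DMSO and -100% = full killing by reference compound; nearly all actives have a fitted effect of over 55% in size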
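Viability by ATPlite luminescence after 24 h compound treatment (up to 46 uM) at the permissive 32C. Cells are H1299 carrying p53 A138V. Scale runs from DMSO basal to 100 uM tamoxifen as full kill; AC50 from Hill fits.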
IkB signaling: inhibitors of IkB signaling in ABC-DLBCL cells; ABC-DLBCL IkBa-CBG/CBR dual luciferase ratio, 4 h; response scale: scaled: untreated 0%, proteasome inhibitor 100%; Potency, µM (highest dose often 57.1 µM), for the others: top-dose IkBa stabilization activation; hit rate 0.04% among 110,000; active = well fitted curve in the direction sought with a large enough effect in the signal ratio, not every such curve was filed as active; inconclusive = small, poorly fitted or top-dose-only effect, or a change in a side signal; the % refers to the signal ratio;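 also: the direction sought is a rising ratio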
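Curves were fitted separately to fusion (green), unfused (red) and ratio luminescence, then classed by r2, magnitude and activity. Cells: OCI-Ly3, 4 h compound plus doxycycline at 37C; 10 uM MG-132 defined full response.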
Peg3 imprint: genomic imprint erasure induction | Potency, µM (highest dose often 60.7 µM), for inactives: top-dose activity change, positive = activation, most hits filed as activators | mouse ES Peg3-LacZ reporter, beta-gal luminescence, 40 h | AID 1948 | hit rate 0.02% among 110,000
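Each well holds 300 Peg3LacZ-Neo (maternal) female ES cells incubated 40 h at 37C, 5% CO2. LacZ is measured by BetaGlo luminescence, with AC50 and maximum efficacy derived from dose-response curves.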
* = called active by the depositor; ? = inconclusive; · = no result shown; [ ] = another dose, or the depositor's remark. Hits are enriched below; roughly 1.8% of the tested compounds scored in any of these assays. Unless noted, calls follow the shape of the dose curve; as a rule, active = well fitted curve in the direction sought with a large enough effect; inconclusive = small, poorly fitted or top-dose-only effect, or another doubt; inactive = no such curve, though single readings can be large; an effect the other way counts as inactive or inconclusive. Potency is read from the fitted curve at half-maximal effect.

SMILES | p53ts 39C kill | p53ts 32C kill | IkB signaling | Peg3 imprint
CCN(CC)CCCC(C)Nc1c2ccc(Cl)cc2nc2ccc(OC)cc12 (stereo not drawn) | 10µM* | 5.01µM* | · | -37.7%
Cc1ccc(C(=O)/C=C2\NCCNC2=O)cc1 | ? | 12.6µM* | · | ·
COc1ccc(/C=C/C(=O)Nc2ccc3nc4c(c(Nc5ccccc5OC)c3c2)CCCC4)cc1 | -7.1% | -8.2% | ? | -34.8%[10.9 µM]
Cc1nn(-c2ccccc2)c(Cl)c1C(=O)N1CCN(c2ncnc3c2cnn3-c2ccccc2)CC1 | ? | 10µM* | ? | -24.8%
C=CCN1CCc2c(cc(O)c(O)c2Br)[C@H](c2ccccc2)C1 | -13.1% | -11.0% | 5.2% | ·
Cc1cccc(-n2ccnc2SCC(=O)Nc2cccc3ccccc23)c1 | -21.0% | -4.6% | ? | 12.4%[10.9 µM]
O=c1cc(O)cc(/C=C\c2ccc(O)c(O)c2)o1 | 3.3% | -9.3% | 6.5% | ·
c1ccc(-c2nnc(-c3ccccn3)nn2)nc1 | ? | ? | ? | -55.8%
CNC(=O)C1CCN(Cc2cc3ccccc3n2Cc2cccc(C)c2)CC1 | -9.1% | 2.4% | ? | -17.7%[10.9 µM]
O=C(c1cc(-c2ccc(F)cc2)on1)N1CCCC1 | 10µM* | 15.8µM* | ? | -65.3%
C[C@@]12C[C@H](O)C3[C@H](CCC4=CC(=O)CC[C@]43C)[C@H]1CC[C@@H]2c1csc(N)n1 (stereo partly drawn) | · | · | · | -25.5%[10.9 µM]
O=C(COCc1cc(-c2ccc3c(c2)OCO3)on1)Nc1cccc(O)c1 | · | -29.5% | · | ·
O=C(NCCc1ccccc1Cl)c1ccc(Cn2c(=O)c3cccn3c3cccnc32)cc1 | ? | 10µM* | 4.6% | ?
O=C(Nc1ccc(NC(=O)C23CC4CC(CC(C4)C2)C3)cn1)c1ccco1 | -16.8% | -6.7% | 0.2% | -1.9%
Cc1ccc(-c2nnc(SCC(=O)Nc3ccccc3F)o2)cc1 | 2.51µM* | 5.01µM* | ? | -91.0%
COc1ccccc1-c1nnc(SCC(=O)Nc2ccccc2F)o1 | -1.3% | -19.4% | ? | -43.1%[10.9 µM]
Cc1ccccc1CSc1ncc(Cl)c(C(=O)Nc2nc3ccc(F)cc3s2)n1 | ? | 5.3% | 1.0% | -3.7%[10.9 µM]
COc1ccccc1/C=C/c1nc2ccccc2n1C(C)C | 15.8µM* | ? | -5.3% | -18.1%[10.9 µM]
CN(C)c1ccc(-c2nc(N(C)C)c3ccccc3n2)cc1 | -23.4% | -16.9% | -8.9%[11.4 µM] | -8.2%
Nc1nc(Cl)nc2c1ncn2[C@@H]1O[C@H](CO)[C@@H](O)[C@H]1O | ? | 20µM* | · | -2.1%
Cc1ccc(NC(=O)CSc2nc3n[nH]c(C)c3c(=N)n2-c2cccc(C)c2)cc1 | 0.4% | 2.6% | ? | -17.8%[10.9 µM]
COc1ccc(CNC(=O)c2cc(-c3ccc(Br)s3)nc3ccccc23)cc1 | 10µM* | -5.5% | 0.9% | 3.5%[10.9 µM]
O=C(/C=C/c1ccc2c(c1)OCO2)c1cccs1 | 20µM* | 15.8µM* | · | -45.7%
COC(=O)c1ccccc1NC(=O)CSc1nnc(-c2ccc(C)cc2)o1 | 5.1% | 4.4% | · | ·
CCN1CCN(c2cc(C)c3cc(NC(=O)c4cccc(Cl)c4)ccc3n2)CC1 | 2.51µM* | 14.1µM* | ? | 2.4%[10.9 µM]
SMILES | p53ts 39C kill | p53ts 32C kill | IkB signaling | Peg3 imprint
COc1ccc(-n2c(=O)c3ccc(C(=O)NCc4ccc(C)cc4)cc3n(CC(=O)Nc3cccc(F)c3)c2=O)cc1 | ? | -23.3% | 2.8% | 2.1%[10.9 µM]
O=C(Nc1ccc(C(F)(F)F)cc1)c1cc(S(=O)(=O)NC2CCCCCC2)ccc1F | ? | 28.3% | ? | -12.8%[10.9 µM]
Cc1cc(C)cc(NS(=O)(=O)c2ccc3[nH]cc(C(=O)NCc4ccco4)c(=O)c3c2)c1 | 2µM* | ? | ? | -26.2%
O=C(/C=C\Nc1ccccn1)c1ccc(Cl)cc1 | 12.6µM* | 7.94µM* | ? | -84.6%
Nc1nc2ccc(N3CCOCC3)cc2s1 | 3.98µM* | 3.98µM* | -2.3% | -43.3%
Cc1oc2ncn(CC(C)C)c(=O)c2c1C(=O)NCc1cccc(Cl)c1 | -9.0% | 0.9% | -1.7% | 11.0%[10.9 µM]
O=C(c1cc(-c2ccc3c(c2)OCO3)on1)N1CCOCC1 | 7.94µM* | 7.94µM* | ? | -85.5%
O=C(Nc1ccc(N2CCCC2)c(Cl)c1)c1ccco1 | 7.94µM* | 10µM* | -2.9% | -29.0%
Cc1ccc(-n2ncc3c(NC4CCCC4)ncnc32)cc1 | ? | 12.6µM* | 5.7% | -20.5%[10.9 µM]
CCN(CC)CCCNC(=O)c1ccc2c(c1)N(Cc1c(F)cccc1Cl)C(=O)c1ccccc1S2 | 12.6µM* | -7.7% | ? | -7.7%[10.9 µM]
O=C(CSc1n[nH]c(-c2ccccc2)n1)NCCc1ccccc1 | -18.5% | 0.5% | -1.2% | 5.6%[10.9 µM]
O=c1c(-c2ccc3c(c2)OCCO3)coc2cc(O)cc(O)c12 | 7.94µM* | 12.6µM* | ? | -55.1%
COc1ccccc1Nc1c2c(nc3ccc(NC(=O)c4cccc(F)c4)cc13)CCCC2 | 5.01µM* | 10µM* | -1.1% | -37.8%[10.9 µM]
CCOc1ccc(CCNC(=O)c2cc3cc4cc(OC)ccc4nc3s2)cc1OCC | -2.4% | 2.4% | -0.7% | -16.1%[10.9 µM]
O=C(COc1ccc(Cl)cc1Cl)Nc1ccc(C(=O)OC2CCCCC2)cc1 | -9.0% | -10.8% | 9.5% | -18.4%[10.9 µM]
CCCn1c(=N)n(CC(O)COc2cccc(C)c2)c2ccccc21 (stereo not drawn) | -23.3% | -14.1% | ? | -16.6%
c1ccc(SCCSc2ccccc2)cc1 | -7.9% | -16.1%[1.84 µM] | -2.2% | 6.5%
CSc1ccc(CCNC(=O)C(C)n2nc(C)c3sc4ccccc4c3c2=O)cc1 (stereo not drawn) | 10µM* | 10µM* | -3.3% | -34.2%[10.9 µM]
c1ccc(-n2ncc3c(NC4CCCC4)ncnc32)cc1 | 10µM* | 12.6µM* | 4.4% | -16.6%[10.9 µM]
O=S1(=O)C=C(Sc2nc3ccccc3s2)c2ccccc21 | ? | 12.6µM* | ? | -36.1%
COc1ccc(C(=O)Nc2ccccn2)cc1 | 17.1% | -1.5% | · | ·
O=C(CC1(O)C(=O)N(CCc2ccccc2)c2ccc(Br)cc21)c1ccccc1O (stereo not drawn) | 20µM* | -0.4% | ? | -6.1%[10.9 µM]
O=C(Nc1ncc2c(n1)CC(c1ccccc1)CC2=O)c1ccco1 (stereo not drawn) | 3.5% | -5.6% | -1.1% | -5.6%
Cc1ccc(O)c(N=Nc2ccccc2)n1 | 12.6µM* | 20µM* | 1.0% | -92.1%
CCOCc1cc(CN2CCN(c3ccccc3OC)CC2)c(O)c2ncccc12 | 20µM* | 5.2% | 1.9% | 25.2%[10.9 µM]
COc1cccc(-c2nnc(NC(=O)c3ccc(S(=O)(=O)N4CC(C)OC(C)C4)cc3)o2)c1 (stereo not drawn) | 12.6µM* | -10.3% | ? | -43.1%
CCOc1ccc(-n2nc3ccc(NC(=O)COc4ccccc4)cc3n2)cc1 | 9.8% | -7.2% | -2.5% | -2.6%[10.9 µM]
CC(=O)c1cccc(NC(=O)c2sc3nc4c(cc3c2N)CCCC4)c1 | 12.6µM* | ? | ? | -14.7%[10.9 µM]
COc1ccc(CNc2nc3c(-c4cccc(F)c4)nnn3c3ccccc23)cc1 | 12.6µM* | ? | -1.1% | -8.3%[10.9 µM]
CCOC(=O)c1c(C)n(-c2ccccc2)c2ccc(OC(=O)c3ccc(OCC)c(OCC)c3)cc12 | 33.0% | 6.1% | -1.5% | -18.4%[10.9 µM]
